Laboratory results from ChEMBL document CHEMBL4513216, “Probing the Open Global Health Chemical Diversity Library for Multistage-Active Starting Points for Next-Generation Antimalarials” (ACS Infect Dis, 2020).
Out of some 65,000 compounds screened, about 2,100 (3.2%) showed an effect of 50% or more. The median lay at about -52%. The entries come from a sample that favours strong results as a whole.

tested on: Plasmodium falciparum; test: Screen against P. falciparum Asexual Blood Stage (ABS), at 5uM; format: functional, Dd2; settings: tested at 5 uM

Structure (SMILES)	INHIBITION [%]
Cc1cc(C)n(CC2CCCN2C(=O)c2c(C)noc2C)n1 (centres undefined)	-97.8
CS(=O)(=O)NCCCN1CCCC1c1ccccc1 (centres undefined)	-93.1
COc1ccccc1-n1nc(CC(C)C)nc1Cc1nnc(N)s1	-59.7
CC(C)n1c(=O)c2sccc2n(CC(=O)Nc2ccccc2)c1=O	-27.6
Cc1cnc(CN2CCOC(Cn3nc(C)cc3C)C2)cn1 (centres undefined)	-20.8
Cc1ccnn1CCC(=O)N1C[C@@H]2CC[C@H]1CN(CC(=O)N(C)C)C2	-46.9
Cc1ccc(Nc2nccc(C3CCN(C(=O)CN)C3)n2)nc1 (centres undefined)	-205
O=C1c2cc(Br)cc(Br)c2OCC1(CN1CCCC1)CN1CCCC1	-65.9
COCCN1CCC2(CC1)CCN(Cc1ccccn1)CC2	52.2
Cn1cc(N2C(=O)CC[C@@H]3[C@H]2CCN3C(=O)c2cscn2)cn1	-22.8
COCC(O)CNC(=O)Nc1ccc(Cl)cc1-n1cccc1 (centres undefined)	-45.8
CN(Cc1cccnc1)[C@@H]1CN(c2ccccn2)[C@@H]2CCCO[C@H]12	-39.4
COc1ccc(Oc2nccc3occc23)cc1CN1CCCC1	61.8
CCn1cc(CNCC(c2ccc(Cl)cc2)n2cccn2)cn1 (centres undefined)	60.8
Cc1ccccc1N1CCN(c2nc(N(C)C)nc3c2CCNC3)CC1	39.1
Cc1cc(C)cc(CNc2ccc(C(=O)NC(C)CO)cc2)c1 (centres undefined)	-96.7
CCC(CO)NCc1ccc(-c2ccccc2F)o1 (centres undefined)	-35.5
CN(C)C(C(=O)N1CC(Oc2ccccc2F)C1)c1ccc(F)cc1 (centres undefined)	64
Nc1ncc(-c2ccc(Cl)cc2)c(C2CCCNC2)n1 (centres undefined)	48.9
CC(C)Cc1cc(CN2C[C@@H]3CC[C@H]2CN(Cc2cscn2)C3)n[nH]1	66.6
CN1CCO[C@@H]2CN(S(=O)(=O)c3ccccc3)C[C@@H]2C1	-17.9
COCCNC(=O)[C@H]1C[C@@H]2CCN(Cc3nccs3)C[C@H]2O1	-127
c1cnnc(N2CCCC(NCc3nc(-c4ccco4)no3)C2)c1 (centres undefined)	-78.3
O=C(CN1CCOCC1)N(c1ccccc1)c1ccccc1	-110
CC1CCN(CCCNS(=O)(=O)c2cccc(F)c2)CC1	54.9

Structure (SMILES)	INHIBITION [%]
CN1CC2(CCN(c3nc(N)nc4c3CCNC4)CC2)OC1=O	-71.4
Cc1nc(C)n(CC2CCCN2CC(=O)Nc2c(C)n[nH]c2C)n1 (centres undefined)	35
COc1cc(F)c(NC(=O)N(C)Cc2cc(C)on2)cc1F	-69.1
Cc1oc(-c2ccco2)nc1CN1CCCC(Cn2cncn2)C1 (centres undefined)	56.4
CCn1cc2c(n1)CN(Cc1nccs1)CC2COCC1CC1 (centres undefined)	-9.1
Cn1nccc1C(=O)Nc1cc(C(F)(F)F)c[nH]c1=O	56.5
CC(C)C(=O)NCCC(=O)N1CCN(c2ccccn2)CC1	-172
CCCc1nc(N2CCN(Cc3ccccn3)CC2)c2cnn(C)c2n1	19.2
O=c1[nH]nc2c(N3CCOCC3)nccn12	-25.9
N[C@H]1CCCN(S(=O)(=O)c2ccc(C(=O)NCC(F)F)cc2)C1	-117
Cc1noc(C)c1CN1CCCCC1CCc1ccc(O)cc1 (centres undefined)	51.5
Cn1cc(CN2C[C@@H]3COC[C@]3(COCC3CC3)C2)cn1	-11.4
Cc1nc2ccn(C(C)C)c(=O)c2cc1C(=O)O	-39.7
CN(C)C(=O)c1cnc2n1CCN(Cc1cccnc1)C2	-6.2
COc1cc(CN(C)Cc2cccnc2)c(SC)cc1OC	-61.6
CCN(CC)C(CNCc1ccc(O)cc1)c1ccco1 (centres undefined)	40.1
CCN(CC)Cc1nc2c(o1)CN(S(=O)(=O)c1cccs1)C2	-61.5
CCOc1ccc(C(=O)N2CCCC2c2c(C)nn(C)c2Cl)cn1 (centres undefined)	-37.6
Cc1ccc(CC(=O)N2CCC(Nc3ccc(C)nn3)CC2)cn1	18.7
Cn1cc(C2CCCN2CCCn2c(=O)oc3ccccc32)cn1 (centres undefined)	8.65
COc1ccc(CN2CCC3(CCN(c4cccnc4)C3=O)C2)cc1 (centres undefined)	-23.2
CN(C)CCn1c(=O)n(C)c(=O)c2ccccc21	-7.78
c1ccc(CN2Cc3nccn3CC(Cn3cccn3)C2)nc1 (centres undefined)	-16.2
COC(=O)CNCC1(O)CCCN(Cc2cccc(F)c2F)C1=O (centres undefined)	-51
O=C1N(Cc2cccc(F)c2F)CCCC1(O)CNCc1ccccn1 (centres undefined)	4.26

Structure (SMILES)	INHIBITION [%]
CCn1cc2c(n1)CN(Cc1cnn(C)c1)CC2COCC1CC1 (centres undefined)	-28.3
Cc1nc(CN2CCN(C(=O)NC(C)c3cccnc3)CC2)cs1 (centres undefined)	56.3
O=C(NCCCN1CCCCCC1=O)c1n[nH]c(=O)c2ccccc12	-16.5
CN(CCc1ccccc1)c1cnn(C)c(=O)c1Br	-12.3
O=C(NCc1cnn2cccnc12)c1cccc(CC2CCNCC2)c1	66.1
Cc1cccc(N2CCN(C(=O)Nc3cnn(CC(N)=O)c3)CC2)c1	-67.3
Cc1nc2ccccc2nc1CN1CCCC1Cn1cncn1 (centres undefined)	62.3
COc1cc(CCC(=O)N2CCC(c3cc4ncccc4[nH]3)CC2)on1	-0.239
CN(C)CC(=O)N1CCC2(CCN(Cc3cccc(F)c3)CC2)C1	36.4
CC(=O)Nn1ccc2c(nnc3c(-c4ccccc4)cnn32)c1=O	-65.6
O=C(O)c1cccnc1CN1CCCC1CCc1ccccc1 (centres undefined)	-78
NC(=O)[C@@H]1CCCN1C(=O)c1cn(C/C=C/c2ccccc2)nn1	-88.2
Cc1[nH]/c(=N\C(=O)c2csc(NC3CCCC3)n2)sc1C	50
c1cnnc(N2CCCC2CNCc2nc(-c3ccco3)no2)c1 (centres undefined)	50.5
COCCCNS(=O)(=O)c1ccc(N2CCCCS2(=O)=O)cc1	-76.7
CN1CCN(c2ccncc2S(=O)(=O)N2CCCCC2)CC1	-92.3
CC(=O)N(Cc1ncc(C(C)C)o1)C1CCN(Cc2cc(C)no2)C1 (centres undefined)	59
Cc1ccnc(N2CCC(NCCOc3ccccc3)CC2)n1	13.8
O=C(C1CCOC1)N1CC2(CCN(c3ccccc3)C2)C1 (centres undefined)	-3.52
CC(NC(=O)NCCCN(C)S(C)(=O)=O)c1ccc(F)cc1 (centres undefined)	-109
Cc1cnn(CCC(=O)N2CCC3(CCC(=O)N(CC4CC4)C3)CC2)c1	-49
CC(=O)N1CCCC1c1cc(N2CCN(CC(C)(C)C)CC2)cc(C)n1 (centres undefined)	-126
Nc1cc2c(nn1)CCN(C(=O)CCCC1CCCCC1)C2	-83.9
COc1ccc2[nH]cc(CCNC(=O)C3CCCN(C(C)=O)C3)c2c1 (centres undefined)	-30
